Rows were chosen to be rich in hits. Some 3.5% of all compounds tested hit in one or more screens of this group.
GPR151 ag – activates the human receptor GPR151; Q8TDV0; PathHunter beta-arrestin GPR151 cells, luminescence; activation, % at 11.2 µM; actives 1% (n = 650,000); AID 1508602; in the data active means activation above about 4.9%
TEAD-YAP inh – TEAD-YAP interaction inhibition. actives 1.4% (n = 640,000). inhibition, % at 9.12 µM. HEK-TIYL cells, TEAD-Gal4/YAP UAS-luciferase luminescence. AID 1259422; in the data active means inhibition above about 32%
FBW7 act – activators of human E3 ligase FBW7; Q969H0; AlphaScreen FBW7–phospho-cyclin E peptide binding, activator screen; normalized activity (activation), % at 26.1 µM; actives 0.13% (n = 650,000); in the data active means normalized activity above about 1.9%;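 further: purified mutant Fbw7 with reduced substrate affinity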
Target sequence (Q969H0 whole entry, looked up): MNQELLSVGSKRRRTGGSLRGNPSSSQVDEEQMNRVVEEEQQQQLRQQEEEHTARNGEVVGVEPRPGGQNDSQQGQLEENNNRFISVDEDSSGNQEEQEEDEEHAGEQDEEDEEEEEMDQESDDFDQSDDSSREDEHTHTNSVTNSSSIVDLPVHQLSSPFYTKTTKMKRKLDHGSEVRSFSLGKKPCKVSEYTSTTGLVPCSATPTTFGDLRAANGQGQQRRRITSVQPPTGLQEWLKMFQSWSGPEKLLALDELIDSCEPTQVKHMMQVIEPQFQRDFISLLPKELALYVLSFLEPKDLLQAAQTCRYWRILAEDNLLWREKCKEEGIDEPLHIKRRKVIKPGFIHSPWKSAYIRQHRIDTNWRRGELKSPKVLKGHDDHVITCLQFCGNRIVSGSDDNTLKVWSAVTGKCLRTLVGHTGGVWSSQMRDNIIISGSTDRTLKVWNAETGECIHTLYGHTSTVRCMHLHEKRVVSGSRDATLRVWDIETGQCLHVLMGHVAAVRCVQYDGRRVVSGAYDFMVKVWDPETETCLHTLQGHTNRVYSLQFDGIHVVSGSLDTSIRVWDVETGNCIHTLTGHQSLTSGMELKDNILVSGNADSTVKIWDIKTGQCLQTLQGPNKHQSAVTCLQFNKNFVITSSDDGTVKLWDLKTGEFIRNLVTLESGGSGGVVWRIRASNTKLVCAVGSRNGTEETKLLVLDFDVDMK
MITF primary – inhibitors of human MITF | O75030 | AlphaScreen MITF homodimerization, bead proximity signal | inhibition, % at 2.6 µM | actives 0.91% (n = 650,000); in the data active means inhibition above about 50%
MITF confirm – confirmation of human MITF inhibitors. AlphaScreen MITF homodimerization, biotin/His-MITF beads. actives 16% (n = 4,700). shares compounds with MITF primary. inhibition, % at 2.6 µM;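 active means inhibition above a cutoff derived from the DMSO control wells, cut at about 28% in these data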;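 further: inhibitors lower the bead chemiluminescence by keeping MITF from dimerizing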
AlphaScreen DR – AlphaScreen optical interference, dose response counter-screen. shares compounds with MITF primary. IC50, µM. actives 6% (n = 480). AID 1259373. AlphaScreen optical interference counterscreen, cell-free; call rule not given here
AS interf ctr – optically interferes with AlphaScreen signal; shares compounds with MITF primary; LysRS AlphaScreen counterscreen, signal interference, triplicate; inhibition, % at 2.6 µM; actives 7.6% (n = 4,700);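 active means inhibition above a cutoff derived from the DMSO control wells, cut at about 30% in these data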
Of the large screens only hits and unclear results are named; the others gave an inactive call (follow-up assays come after a bar, where shown).

COc1ccc(C2=CC(c3cc(OC)ccc3OC)n3nnnc3N2)cc1 (stereo not given)	none
Cc1ccc(C(=O)NN(C)C)o1	MITF primary 91 | MITF confirm inactive | AS interf ctr inactive
CCOC(=O)c1cnc2ccccc2c1Nc1cccc(OC)c1	MITF primary 73.4 | MITF confirm inactive | AS interf ctr inactive
CCN1CCN(CCCOc2ccccc2OCc2ccccc2)CC1	MITF primary 69.4 | MITF confirm inactive | AS interf ctr inactive
c1cncc(CN2CCN(Cc3ccc4ccccc4c3)CC2)c1	MITF primary 81 | MITF confirm inactive | AS interf ctr inactive
CC(=O)COc1ccc2ccc(=O)oc2c1	none
Cc1cc(C)cc(NCc2ccccn2)c1	none
NNC(=O)c1cc(-c2ccc(O)cc2)nc2ccc(Br)cc12	none
COc1ccc(C(=O)N(C)CCc2ccccn2)cc1	MITF primary 71 | MITF confirm inactive | AS interf ctr inactive
CN(Cc1ccccc1)C(=O)c1cc(-c2ccccc2O)no1	none
O=C(CN1CCN(C/C=C/c2ccccc2)CC1)N1CCCc2ccccc21	MITF primary 85.3 | MITF confirm inactive | AS interf ctr inactive
COc1ccc(NC(=S)N2CCn3cccc3C2c2cc(OC)ccc2OC)cc1 (stereo not given)	none
COc1cc(-c2nc3ccccc3c(=O)n2Cc2cccc([N+](=O)[O-])c2)cc(OC)c1OC	none
CCOc1ccccc1OCCOCCNC(C)CC (stereo not given)	MITF primary 77 | MITF confirm inactive | AS interf ctr inactive
COc1ccc(N2CCOCC2)cc1Nc1cc(Nc2ccccn2)c(C(F)(F)F)cn1	none
CCOC(=O)c1cnc(-n2[nH]c(C)cc2=O)[nH]c1=O	MITF primary 84 | MITF confirm 98 | AS interf ctr 96
O=C(c1csc2c1CCCC2)N1CCC(O)(c2ccccn2)CC1	none
Cc1ccc(C)c(OCCOCCN2CC(C)OC(C)C2)c1C (stereo not given)	MITF primary 52 | MITF confirm inactive | AS interf ctr inactive
COC(=O)c1c(N)sc(C(=O)Nc2ccccc2OC)c1C	none
COc1ncc(-c2cnc3ccc(NC4CCOCC4)nn23)c(OC)n1	MITF primary 68 | MITF confirm inactive | AS interf ctr inactive
Cc1sc2ncnc(NCc3ccc(Cl)cc3)c2c1C	none
O=C(CNCCN1CCOCC1)Nc1ccc2c(c1)OCO2	MITF primary 87 | MITF confirm inactive | AS interf ctr inactive
Clc1ccc(-c2cnn3c(NCCc4ccccn4)ccnc23)cc1	none
Cc1cccc(NC(=O)CSc2ccc(-c3ccccn3)nn2)c1	MITF primary 57 | MITF confirm 76 | AS interf ctr 99
O=C(NCc1cccnc1)c1ccnc(-c2cccs2)c1	MITF primary 51 | MITF confirm 30 | AlphaScreen DR inactive | AS interf ctr inactive
COc1ccc(CN2CCC(N3CCCCC3)CC2)c(OC)c1OC	none
Cc1cc2cc3c(cc2n2c(SCC(=O)O)nnc12)OCO3	none
Cc1ccc(C)c(NC(=O)CNCC(C)(C)CN(C)C)c1	MITF primary 73.6 | MITF confirm inactive | AS interf ctr inactive
CCOc1ccccc1CN1CCC(N2CCCCCC2)CC1	MITF primary 78 | MITF confirm inactive | AS interf ctr inactive
O=C(CNCCCN1CCOCC1)Nc1ccc(C(=O)N2CCCCC2)cc1	MITF primary 85 | MITF confirm inactive | AS interf ctr inactive
COc1ccc(CCNC(=O)C(=O)NCCCN2CCOCC2)cc1	none
COc1ccc(C(=O)Nc2c3c(nn2C(C)(C)C)CSC3)c(OC)c1	none
COc1cc(CN2CCN(Cc3ccccc3C(F)(F)F)CC2)cc(OC)c1O	MITF primary 68 | MITF confirm inactive | AS interf ctr inactive
CCOC(=O)N1CCc2c(sc3c2C(=O)NC(c2ccc(Cl)cc2)N3)C1 (stereo not given)	none
CN1C(C(=O)NC(C)(C)CO)=CC(c2ccc(F)cc2)=NS1(=O)=O	none
OC(CNCC(c1ccco1)N1CCCC1)COCc1ccccc1Cl (stereo not given)	MITF primary 60.7 | MITF confirm inactive | AS interf ctr inactive
CC(C)(C)c1nnc(NC(=O)c2ccc([N+](=O)[O-])cc2)s1	none
COc1ccc(-c2cnc3ccc(NC4CCOCC4)nn23)cc1OC	none
O=C(NC1CCN(S(=O)(=O)c2ccccc2C(F)(F)F)CC1)c1ccco1	MITF primary 77 | MITF confirm inactive | AS interf ctr inactive
COc1ccc(C(CNCCC(=O)O)N(C)C)cc1 (stereo not given)	MITF primary 55 | MITF confirm inactive | AS interf ctr inactive
COc1ccc(CN2CCN(Cc3ccccn3)CC2)c(OC)c1OC	MITF primary 59 | MITF confirm inactive | AS interf ctr inactive
COc1ccc2nc(NC(=O)c3cc(Br)ccc3Cl)sc2c1	none
COc1cc(CN2CCN(C3CCCC3)CC2)cc(OC)c1OC	MITF primary 64.6 | MITF confirm 28.1 | AlphaScreen DR inactive | AS interf ctr inactive
COc1cc(C(=O)Nc2ccccc2-c2nnn(CC(N)=O)n2)cc(OC)c1OC	none
O=C(CNCc1cccnc1)Nc1ccccc1N1CCOCC1	MITF primary 102 | MITF confirm inactive | AS interf ctr inactive
Cc1cc(N)n(-c2ccc(Oc3ccccc3)cc2S(=O)(=O)O)n1	MITF primary 52 | MITF confirm inactive | AS interf ctr inactive
O=C(Nn1c(SCc2cc(=O)n3ccccc3n2)nc2ccsc2c1=O)c1cccc(Br)c1	none
O=C(CN1C(=O)c2ccccc2C1=O)N1CCN(c2ccccc2Cl)CC1	none
O=C1CN(C(=O)c2ccc(C(=O)c3ccccc3)cc2)C(c2ccccc2)c2cc(Br)ccc2N1 (stereo not given)	none
Cc1cc(C)cc(C(=O)O/N=C(\N)c2cccnc2)c1	MITF primary 55.7 | MITF confirm inactive | AS interf ctr inactive
COc1ccc(C(=O)N2CCN(Cc3cccc(Cl)c3)CC2)cc1OC	MITF primary 51 | MITF confirm inactive | AS interf ctr inactive
COc1ccccc1CNC(=O)C(NS(=O)(=O)c1ccc2nc(C)sc2c1)C(C)C (stereo not given)	none
